Measured values: PubChem BioAssay (NCI)
About 79,000 compounds went through this panel and 15% of them were active in at least one assay; those are over-represented in the sample as a whole. Values without a mark were called inactive. The source made the active and inactive calls. No stated cut-off is given here; in the data, active means growth inhibition above about 70%; inactive means the rest.

How the values were obtained:
[1] = NCI Yeast Anticancer Drug Screen. Data for the rad52 strain (AID 147);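 further: 0% = growth of vehicle-treated control cultures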; details: S. cerevisiae rad52 mutant growth inhibition, hits give high values
Method in brief: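 Compounds are applied to a genetically defined yeast strain lacking normal DNA damage repair, and inhibition of growth is expressed relative to cultures given vehicle only.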

[2] = NCI Yeast Anticancer Drug Screen. Data for the wt1 strain (AID 149);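 further: 0% = growth of vehicle-treated wt1 cultures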; details: S. cerevisiae wt1 strain (SPY 50644) growth inhibition, hits give high values
Method in brief: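 wt1 strain grown with compound or vehicle; inhibition taken from the growth difference.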

[3] = NCI Yeast Anticancer Drug Screen. Data for the rad50EPP+ strain (AID 151);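 further: 0% = growth of vehicle-treated control cultures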; details: S. cerevisiae rad50 mutant strain, hits give high values
Method in brief: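 Compounds were applied to the rad50EPP+ yeast strain, which bears a defined DNA repair alteration, and growth inhibition was determined relative to vehicle-treated cultures.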

[4] = NCI Yeast Anticancer Drug Screen. Data for the mgt1 strain (AID 153); details: S. cerevisiae mgt1 mutant growth inhibition, hits give high values
Method in brief: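 Strain: mgt1 yeast, one of a set carrying defined DNA damage repair or cell cycle control alterations. Compound-treated growth compared with vehicle.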

[5] = NCI Yeast Anticancer Drug Screen. Data for the rad50 strain (AID 155);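 further: 0% = growth of vehicle-only cultures of the same strain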; details: S. cerevisiae rad50 strain growth inhibition, hits give high values
Method in brief: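 DNA repair mutant yeast, compound exposure, growth read-out; inhibition is taken relative to vehicle.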

[6] = NCI Yeast Anticancer Drug Screen. Data for the mec2-1 strain (AID 157); details: S. cerevisiae mec2-1 strain, hits give high values
Method in brief: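 Strain: mec2-1 (DNA repair/cell cycle alteration). Compound exposure, then growth measured; inhibition expressed relative to vehicle.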

[7] = NCI Yeast Anticancer Drug Screen. Data for the rad14 strain (AID 159);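 further: 0% = growth of vehicle-treated control cultures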; details: S. cerevisiae rad14 strain growth inhibition, hits give high values
Method in brief: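 DNA repair-defective yeast, compound-exposed; % growth inhibition derived by comparison with vehicle-treated controls.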

[8] = NCI Yeast Anticancer Drug Screen. Data for the sgs1 mgt1 strain (AID 161);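 further: 0% = growth of cultures given vehicle only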; details: S. cerevisiae sgs1 mgt1 strain, hits give high values
Method in brief: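 Read-out: growth inhibition vs vehicle controls. Cells: mutant yeast strain deficient in DNA damage repair.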

[9] = NCI Yeast Anticancer Drug Screen. Data for the CLN2oe strain (AID 163);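 further: 0% = growth of vehicle-only control cultures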; details: S. cerevisiae CLN2oe strain, hits give high values
Method in brief: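 Growth of a genetically modified yeast strain is measured after compound exposure and compared with cultures given vehicle alone.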

[10] = NCI Yeast Anticancer Drug Screen. Data for the cln2 rad14 strain (AID 165);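 further: 0% = growth equal to vehicle treated cultures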; details: S. cerevisiae cln2 rad14 strain, hits give high values
Method in brief: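 Compounds are applied to the cln2 rad14 yeast strain, and growth is then compared with that of vehicle-treated cultures to give inhibition.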

[11] = NCI Yeast Anticancer Drug Screen. Data for the bub3 strain (AID 167); details: S. cerevisiae bub3 mutant strain, hits give high values
Method in brief: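 In this screen, a yeast mutant lacking normal mitotic checkpoint function is challenged with compound. Relative growth versus vehicle gives the inhibition value.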

[12] = NCI Yeast Anticancer Drug Screen. Data for the wt2 strain (AID 169);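 further: 0% = growth of vehicle-treated yeast cultures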; details: S. cerevisiae wt2 strain growth inhibition, hits give high values
Method in brief: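 This strain belongs to a panel of yeast strains with defined genetic alterations in DNA damage repair or cell cycle control. Compounds are applied, and growth inhibition is measured against vehicle-treated cultures.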

[13] = NCI Yeast Anticancer Drug Screen. Data for the mlh1 strain (AID 171);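 further: 0% = growth of vehicle-treated control cultures of the same strain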; details: S. cerevisiae mlh1 strain growth inhibition, hits give high values
Method in brief: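 Growth of the mutant yeast strain after compound exposure, expressed as inhibition relative to vehicle-only controls.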

[14] = NCI Yeast Anticancer Drug Screen. Data for the sgs1 strain (AID 173);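 further: 0% = growth of vehicle-only control cultures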; details: S. cerevisiae sgs1 mutant, hits give high values
Method in brief: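 Growth of a yeast strain bearing a defined genetic alteration is measured after compound treatment. Inhibition is expressed relative to vehicle-only controls.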

[15] = NCI Yeast Anticancer Drug Screen. Data for the mlh1 rad18 strain (AID 175); details: S. cerevisiae mlh1 rad18 strain growth inhibition, hits give high values
Method in brief: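 Read-out is yeast growth inhibition, calculated against vehicle-only controls. The compound was applied to a strain engineered with DNA damage repair alterations.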

[16] = NCI Yeast Anticancer Drug Screen. Data for the rad18 strain (AID 177); details: S. cerevisiae rad18 mutant growth inhibition, hits give high values
Method in brief: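 Growth of the mutant yeast strain after compound exposure, normalised to vehicle-only cultures.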

[17] = at 5.0 µM (retest, dose inferred, filed as 0.5)
[18] = at 50.0 µM (retest, dose inferred, filed as 5.0)

OCC(O)C(O)CO (stereo not drawn) (tested in a mixture with another compound)
growth inhibition ([1]; at 1.2 µM): -2%
growth inhibition ([1]; at 3.7 µM): -3%
growth inhibition ([1]; at 11.0 µM): -1%
growth inhibition ([1]; at 33.0 µM): -4%
growth inhibition ([1]; at 100.0 µM): 8%
growth inhibition ([2]; at 1.2 µM): -4%
growth inhibition ([2]; at 3.7 µM): -4%
growth inhibition ([2]; at 11.0 µM): -5%
growth inhibition ([2]; at 33.0 µM): -2%
growth inhibition ([2]; at 100.0 µM): 0%
growth inhibition ([3]; at 1.2 µM): 1%
growth inhibition ([3]; at 3.7 µM): 2%
growth inhibition ([3]; at 11.0 µM): 6%
growth inhibition ([3]; at 33.0 µM): 9%
growth inhibition ([3]; at 100.0 µM): 10%
growth inhibition ([4]; at 1.2 µM): 0%
growth inhibition ([4]; at 3.7 µM): -2%
growth inhibition ([4]; at 11.0 µM): -1%
growth inhibition ([4]; at 33.0 µM): 5%
growth inhibition ([4]; at 100.0 µM): 0%
growth inhibition ([5]; at 1.2 µM): -8%
growth inhibition ([5]; at 3.7 µM): -17%
growth inhibition [5, 17]: -130%
growth inhibition ([5]; at 11.0 µM): -3%
growth inhibition ([5]; at 33.0 µM): 16%
growth inhibition [5, 18]: 82% (active)
growth inhibition ([5]; at 50.0 µM): 15.4%
growth inhibition ([5]; at 100.0 µM): -1%
growth inhibition ([6]; at 1.2 µM): -1%
growth inhibition ([6]; at 3.7 µM): 0%
growth inhibition [6, 17]: -47%
growth inhibition ([6]; at 11.0 µM): -6%
growth inhibition ([6]; at 33.0 µM): 0%
growth inhibition [6, 18]: -1%
growth inhibition ([6]; at 50.0 µM): 32.4%
growth inhibition ([6]; at 100.0 µM): 3%
growth inhibition ([7]; at 1.2 µM): -1%
growth inhibition ([7]; at 3.7 µM): -5%
growth inhibition ([7]; at 11.0 µM): -4%
growth inhibition ([7]; at 33.0 µM): -3%
growth inhibition ([7]; at 100.0 µM): -1%
growth inhibition [8, 17]: -57%
growth inhibition [8, 18]: 39%
growth inhibition ([8]; at 50.0 µM): -2.1%
growth inhibition ([9]; at 1.2 µM): 2%
growth inhibition ([9]; at 3.7 µM): -1%
growth inhibition ([9]; at 11.0 µM): 0%
growth inhibition ([9]; at 33.0 µM): 0%
growth inhibition ([9]; at 100.0 µM): 1%
growth inhibition [10, 17]: -60%
growth inhibition [10, 18]: -30%
growth inhibition ([10]; at 50.0 µM): -44.6%
growth inhibition ([11]; at 1.2 µM): -1%
growth inhibition ([11]; at 3.7 µM): -4%
growth inhibition [11, 17]: -64%
growth inhibition ([11]; at 11.0 µM): -3%
growth inhibition ([11]; at 33.0 µM): -2%
growth inhibition [11, 18]: 25%
growth inhibition ([11]; at 50.0 µM): 12.3%
growth inhibition ([11]; at 100.0 µM): 3%
growth inhibition ([12]; at 1.2 µM): -2%
growth inhibition ([12]; at 3.7 µM): 1%
growth inhibition ([12]; at 11.0 µM): 0%
growth inhibition ([12]; at 33.0 µM): -2%
growth inhibition ([12]; at 100.0 µM): 0%
growth inhibition ([13]; at 1.2 µM): 8%
growth inhibition ([13]; at 3.7 µM): -1%
growth inhibition ([13]; at 11.0 µM): -5%
growth inhibition ([13]; at 33.0 µM): -5%
growth inhibition ([13]; at 100.0 µM): -3%
growth inhibition ([14]; at 1.2 µM): -1%
growth inhibition ([14]; at 3.7 µM): 1%
growth inhibition ([14]; at 11.0 µM): 2%
growth inhibition ([14]; at 33.0 µM): 2%
growth inhibition ([14]; at 100.0 µM): -2%
growth inhibition [15, 17]: -110%
growth inhibition [15, 18]: 29%
growth inhibition ([15]; at 50.0 µM): -9.65%
growth inhibition ([16]; at 1.2 µM): -4%
growth inhibition ([16]; at 3.7 µM): -3%
growth inhibition ([16]; at 11.0 µM): -2%
growth inhibition ([16]; at 33.0 µM): -2%
growth inhibition ([16]; at 100.0 µM): 1%
